# Laboratory results published in the supplement of paper PMC12636033.
# ± gives the standard deviation of the averaged measurements. Over roughly 33,000 sequences, “E-score (rank enrichment, -0.5 to 0.5)” has its median near -0.0068; the highest 2% begin near 0.24. Shown is part of a subset that was picked to be rich in the highest values.
# Test system: muMax20 (Max(13-93) K31hArg/K57hArg, M65Nle)
# Assay: PBM 8-mer E-score (E-score (rank enrichment, -0.5 to 0.5)); higher = stronger preferential binding
# Procedure: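 Protein binding microarray (universal PBM chip covering all 10-mers in fixed probe flanks) with chemically synthesized human Max(13-93) bHLH-LZ analogs (not full-length Max) bearing noncanonical residues (hArg, Tha, Aib, Nle at 65) and aromatic Cys staples. Read-out per 8-mer (and its reverse complement): E-score (rank-based enrichment, -0.5 to 0.5) and Z-score of median probe intensity.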
row,Sequence,PBM 8-mer E-score
1,TATAGTCA,0.246 ± 0.027
2,ATGCCAAA,0.111 ± 0.027
3,AGTCCTAG,-0.0808 ± 0.069
4,ATAGAAGC,0.041 ± 0.086
5,ATATGTGC,0.121 ± 0.056
6,AATCGGAT,-0.181 ± 0.015
7,ACCACGTA,-0.0417 ± 0.022
8,CCATGTAA,0.0522 ± 0.048
9,GTTATAGA,0.21 ± 0.089
10,ACACATGC,0.22 ± 0.019
11,AATCACGT,0.385 ± 0.046
12,GAACTTTA,-0.157 ± 0.037
13,AATATATT,0.244 ± 0.0097
14,CATATAGA,0.145 ± 0.049
15,CTGTGTTA,0.0692 ± 0.087
16,TCTATCAA,0.184 ± 0.099
17,AACACATC,0.0883 ± 0.011
18,CAGATCCG,-0.166 ± 0.073
19,AACCTGAA,0.0509 ± 0.081
20,CATAAATG,-0.0552 ± 0.089
21,ATACTACA,0.222 ± 0.078
22,AACGGCCT,0.269 ± 0.11
23,ATAAATAT,0.319 ± 0.01
24,CTATAAGA,0.0354 ± 0.00038
25,AAAAGCTG,0.271 ± 0.081

row,Sequence,PBM 8-mer E-score
1,TGCATGCA,0.0968 ± 0.12
2,TATAAAAA,0.301 ± 0.1
3,GAAACCCC,-0.0104 ± 0.014
4,AGTACATA,0.147 ± 0.081
5,ACCACATG,0.319 ± 0.077
6,CTACTACA,0.146 ± 0.08
7,TGAATTAA,0.254 ± 0.043
8,ACAATAAT,0.286 ± 0.0027
9,CGCATCTA,0.176 ± 0.0097
10,ATATGCTC,0.171 ± 0.015
11,CAGTTGTC,-0.0724 ± 0.03
12,AAAACAGC,0.0469 ± 0.026
13,AGGGAACC,-0.237 ± 0.012
14,AACGGCCA,-0.0219 ± 0.0033
15,AACTTCTT,0.155 ± 0.031
16,ATTCACAA,0.247 ± 0.032
17,CTGTTATA,0.179 ± 0.097
18,ATCGCAAT,0.0576 ± 0.054
19,AAAGATAG,0.0409 ± 0.14
20,AATTATAA,0.189 ± 0.036
21,GTTGTATA,0.249 ± 0.025
22,CAATCGCG,-0.0427 ± 0.086
23,AATAACCA,0.076 ± 0.0086
24,ATGATTGA,0.127 ± 0.063
25,CGCACTCA,-0.0736 ± 0.0069

row,Sequence,PBM 8-mer E-score
1,TAACGGTA,0.204 ± 0.011
2,ATACATAC,0.169 ± 0.017
3,CGGGAAGA,-0.0577 ± 0.15
4,GCTCCACA,-0.0777 ± 0.035
5,GATTAACA,0.156 ± 0.037
6,AGTTACCC,-0.029 ± 0.015
7,ACTCCTAT,0.0559 ± 0.1
8,ACATATCA,0.262 ± 0.041
9,CCGTCCCA,0.0086 ± 0.03
10,ATATGTGA,0.32 ± 0.08
11,AAACGTGT,0.169 ± 0.1
12,CACGTGTA,0.444 ± 0.054
13,AACATATG,0.136 ± 0.027
14,CAAAACGA,0.0111 ± 0.00023
15,AACCGCAC,0.0872 ± 0.056
16,ACTCGCGG,-0.0552 ± 0.016
17,AGCCTCAA,-0.0979 ± 0.089
18,TCGTGGCA,0.164 ± 0.017
19,GTGTGAAA,0.141 ± 0.027
20,ATTAGATG,0.226 ± 0.051
21,CAAAACCA,0.0801 ± 0.046
22,AACATGAA,0.0865 ± 0.011
23,CTATACGA,-0.122 ± 0.029
24,GCTAGAGC,-0.122 ± 0.12
25,AACGGCCG,-0.0126 ± 0.14

row,Sequence,PBM 8-mer E-score
1,GATACAAA,0.0222 ± 0.023
2,ACGTGGCC,0.114 ± 0.13
3,ACGTGACG,0.271 ± 0.058
4,AATGATGT,0.0444 ± 0.087
5,CCAGCTAC,-0.139 ± 0.0043
6,AGTATATA,0.277 ± 0.12
7,CAAAGCTG,0.0952 ± 0.083
8,ATTAAGCA,0.105 ± 0.11
9,CTGTACAA,0.045 ± 0.052
10,TACGTGAA,0.144 ± 0.01
11,CCCGAACC,-0.159 ± 0.21
12,AACTTGAT,0.198 ± 0.024
13,TATTAATA,0.288 ± 0.051
14,ATAATAAC,0.315 ± 0.034
15,ACAAACGT,0.0903 ± 0.12
16,AACATACT,0.0528 ± 0.0084
17,TGGTACAA,0.253 ± 0.084
18,ATCCGCGC,-0.227 ± 0.043
19,AATAAAGG,0.0493 ± 0.095
20,ATTATGTG,0.164 ± 0.049
21,CGTTCGCA,-0.0226 ± 0.0093
22,ATACATAG,0.181 ± 0.13
23,CATAATAG,0.229 ± 0.017
24,ATATAAAC,0.324 ± 0.045
25,AAATACAG,0.209 ± 0.07

row,Sequence,PBM 8-mer E-score
1,GATAACGC,0.105 ± 0.11
2,CACGCGAC,0.245 ± 0.15
3,GGAAACAA,0.0706 ± 0.057
4,ACGTGGTC,0.213 ± 0.093
5,ATTATTAA,0.212 ± 0.035
6,CAGTCACC,-0.064 ± 0.14
7,CGGTTCAC,-0.245 ± 0.053
8,CTTGTAAA,0.217 ± 0.015
9,AACATACC,0.0171 ± 0.02
10,GTAAAACA,0.108 ± 0.0083
11,ACACGAAC,0.122 ± 0.011
12,CATACACG,0.166 ± 0.029
13,CTGTAGAA,0.031 ± 0.018
14,AACTCAGT,-0.0615 ± 0.032
15,GACTAAGC,-0.239 ± 0.043
16,ACCACATC,-0.0454 ± 0.028
17,ATCATACG,0.184 ± 0.071
18,GTCCCTCA,-0.00891 ± 0.083
19,ATTAACAA,0.246 ± 0.052
20,AGTATAAA,0.213 ± 0.011
21,CATTATAA,0.0818 ± 0.00099
22,ATAACACG,0.251 ± 0.014
23,CCAGCTGC,-0.272 ± 0.12
24,AGTAGGAC,0.103 ± 0.047
25,AACTTATG,0.0994 ± 0.081

row,Sequence,PBM 8-mer E-score
1,GGATAATA,0.0335 ± 0.0051
2,AGAATATA,0.254 ± 0.039
3,AATACAAG,0.137 ± 0.0018
4,CGCAGTGC,-0.12 ± 0.2
5,CCTTTACG,0.24 ± 0.01
6,AGATGGTG,-0.0739 ± 0.067
7,AGTACACA,0.22 ± 0.037
8,AGAAAGAT,0.061 ± 0.093
9,CGTCTCGC,-0.117 ± 0.017
10,TAGGCCCA,-0.123 ± 0.016
11,GACGATAA,0.0693 ± 0.077
12,ATACATAT,0.254 ± 0.075
13,GCACATAA,0.151 ± 0.038
14,CATCTCAC,-0.0239 ± 0.23
15,ACGCACGA,0.0808 ± 0.025
16,ATCACGTG,0.445 ± 0.064
17,AGGGGGCA,-0.0171 ± 0.019
18,ATATTCAA,0.197 ± 0.0025
19,AACATACA,0.252 ± 0.0071
20,TGCAAGCA,-0.0637 ± 0.018
21,GTCCTGAA,-0.111 ± 0.053
22,AACGTGGA,0.162 ± 0.015
23,GATATTAA,0.134 ± 0.028
24,CAGACGCG,-0.145 ± 0.18
25,TGCCTGAA,-0.00136 ± 0.071

row,Sequence,PBM 8-mer E-score
1,ATATAAAG,0.189 ± 0.0027
2,GAATATTC,0.195 ± 0.08
3,AAAGCAGA,0.176 ± 0.01
4,ACTTCAAT,0.173 ± 0.027
5,AACATAAC,0.18 ± 0.13
6,CGTGTATC,0.238 ± 0.025
7,ATTACTAG,-0.00293 ± 0.05
8,TCGATTAA,0.261 ± 0.051
9,AACATAAG,0.13 ± 0.07
10,GGCTGACA,-0.104 ± 0.086
11,AAGGAGAA,0.172 ± 0.0052
12,TGCGGCAA,0.0884 ± 0.051
13,ACCCCGTC,-0.138 ± 0.05
14,ACAACCAG,0.062 ± 0.026
15,AGCTCCTG,-0.171 ± 0.17
16,TCGTGAAA,0.0589 ± 0.081
17,AACCTTCC,0.0123 ± 0.0059
18,CATACATA,0.163 ± 0.068
19,CAAACAAA,0.185 ± 0.03
20,AATATTAG,0.175 ± 0.04
21,GATGTACC,0.0595 ± 0.065
22,TCACTCAA,0.0768 ± 0.022
23,CCACATGC,0.217 ± 0.057
24,CCAATAAG,-0.0178 ± 0.017
25,AAGCAAAT,0.172 ± 0.025

row,Sequence,PBM 8-mer E-score
1,GAGTCGGC,-0.146 ± 0.055
2,ATTTCAAG,0.104 ± 0.023
3,ATATAGTA,0.281 ± 0.048
4,ATTTTGAG,0.111 ± 0.012
5,CCCACAAA,0.183 ± 0.015
6,GCATGTGA,0.236 ± 0.11
7,GTCTCTGA,-0.161 ± 0.093
8,CAGACACG,-0.0512 ± 0.046
9,AAGAGCAC,0.00129 ± 0.0028
10,ATGTTTAC,0.245 ± 0.073
11,ACCGCCTA,-0.0164 ± 0.2
12,AGACATAG,-0.014 ± 0.18
13,AATAATCA,0.08847 ± 8.5e-05
14,TGAAATCA,0.102 ± 0.042
15,ACATGGTC,0.245 ± 0.08
16,ATGACACA,0.156 ± 0.0051
17,AAATTTCG,0.186 ± 0.12
18,CGACGTGA,0.124 ± 0.012
19,CCGTGCCG,-0.206 ± 0.017
20,CACGAATG,0.101 ± 0.063
21,ACGTTTGA,0.254 ± 0.015
22,CTGTGAAA,0.0471 ± 0.025
23,CCAAGTGA,-0.0263 ± 0.0041
24,GTTGGTAA,0.0564 ± 0.03
25,ACATGGTA,0.287 ± 0.017

row,Sequence,PBM 8-mer E-score
1,ACGATGCC,-0.151 ± 0.016
2,ATTAGGAC,0.0695 ± 0.13
3,AATACGAA,0.136 ± 0.041
4,ACCATATC,0.0503 ± 0.19
5,CAAGCTCG,-0.109 ± 0.086
6,GACACTGA,-0.11 ± 0.068
7,GCACCCCA,-0.0239 ± 0.0035
8,ACATGTAC,0.286 ± 0.021
9,TCCGCACA,-0.187 ± 0.04
10,ATAAAAAC,0.109 ± 0.079
11,CTTATTTA,0.0812 ± 0.083
12,ATAACGTC,0.121 ± 0.0034
13,ACTTTAGC,-0.00298 ± 0.1
14,GATGTTTA,0.0668 ± 0.12
15,CATGATTA,0.281 ± 0.049
16,AATGAATG,0.259 ± 0.058
17,AAAGCATG,0.25 ± 0.063
18,ACTGAATA,0.0784 ± 0.014
19,TATATTAA,0.179 ± 0.025
20,CGAAGCTA,-0.176 ± 0.022
21,ATACAAGC,0.243 ± 0.079
